# Reference: the supplement of paper PMC8726507
# Values without a mark were called inactive.
# Test system: Plasmodium falciparum NF54-HGL (transmission to Anopheles stephensi)
# Assay: percentage of barcode signal found in uninfected mosquitoes (transmission-blocking activity); higher = stronger blocking of transmission to mosquito, active = 80 or more
# Settings: 20 µM; gametocyte preincubation time 24 h; readout time post-feed 8 days
# Procedure: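 The mixture was fed to Anopheles stephensi in 96-well plates as blood meals tagged with DNA-barcoded Asaia bacteria. Eight days later, mosquitoes were classed infected or uninfected by luminescence (mean + 5 SD of unfed controls). Barcodes were quantified by Luminex MagPlex-TAG in the pooled uninfected and infected Asaia cultures, background-corrected, and the score is % of barcode signal in uninfected mosquitoes = 100*Iu/(Iu+Ii).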
row,SMILES,percentage of barcode signal found in uninfected mosquitoes
1,COc1ccc(-c2cncc3ccc(C(=O)NCCCn4ccnc4)nc23)cc1,62.9%
2,O=C(C1CCN(c2nnc(-n3cccc3)s2)CC1)N1CCC(Cc2ccccc2)CC1,28.5%
3,COc1cccc(NC(=O)c2c(NC(=O)c3cccnc3)sc3c2CCC3)c1,34.2%
4,C[C@@H]1[C@H](O)[C@@H](C)/C=C/C=C/C=C/C=C/C=C/C=C/C=C/[C@H](O[C@@H]2O[C@H](C)[C@@H](O)[C@H](N)[C@@H]2O)C[C@@H]2O[C@](O)(C[C@@H](O)C[C@@H](O)[C@H](O)CC[C@@H](O)C[C@@H](O)CC(=O)O[C@H]1C)C[C@H](O)[C@H]2C(=O)O,-1.39%
5,Cc1nn(C)cc1C(C)Nc1nncc(-c2ccc(C(F)(F)F)cc2)n1 (stereo not given),89.3% (active)
6,CC(C(=O)N1CCCC1)N1CCN(S(=O)(=O)c2ccc(C(C)(C)C)cc2)CC1 (stereo not given),0.922%
7,CC(=O)NCC1CN(c2ccc(-c3ccc(CO)cc3)c(F)c2)C(=O)O1 (stereo not given),30.3%
8,N#CCN(CCCCN1CCN(c2ccc(F)cc2)CC1)C(=O)OCc1ccccc1,36.5%
9,COc1ccc2nc(C)cc(OCC(=O)NCc3ccccc3)c2c1,2.14%
10,FC(F)(F)c1cccc(-c2nc3c(NCc4ccncc4)nccc3[nH]2)c1,2.48%
11,CO[C@H]1/C=C/O[C@@]2(C)Oc3c(C)c(O)c4c(O)c(/c(=C/NN5CCN(C)CC5)c(O)c4c3C2=O)=N\C(=O)/C(C)=C\C=C/[C@H](C)[C@H](O)[C@@H](C)[C@@H](O)[C@@H](C)[C@H](OC(C)=O)[C@@H]1C,20.2%
12,O=C(Nc1nnc(S)s1)c1cc(Br)ccc1Cl,18.9%
13,O=C(NCCc1ccccc1)c1cc(-c2cccnc2)cnc1NCC1CC1,2.28%
14,NCC(c1cccs1)S(=O)(=O)c1ccccc1 (stereo not given),17.5%
15,CC(C)(C)C(=O)N(CCCCCCN1C[C@H](O)[C@@H](O)[C@H](O)[C@H]1CO)C1CCCCCC1,17%
16,c1ccc2c(c1)CN(CC1CC1)CC1(CCN(Cc3c[nH]c4cnccc34)CC1)O2,30.7%
17,CCC(Sc1nc2ccccc2o1)C(=O)Nc1nnc(C)s1 (stereo not given),-0.757%
18,Clc1ccc(CN2CCN(C3=NCCN3)CC2)cc1Cl,4.45%
19,COc1cccc(-c2cc3c(Nc4cccnc4)nccc3[nH]2)c1,29%
20,CN1CCN(S(=O)(=O)c2ccc(-c3ccc4c(Nc5ccc6nn[nH]c6c5)ccnc4c3)cc2)CC1,3.18%
